Bioassay records deposited in PubChem by National Center for Advancing Translational Sciences (NCATS).
VP16 counter: VP16 counterscreen qHTS for inhibitors of ROR gamma transcriptional activity; Potency, µM (highest dose often 53.6 µM), inactives show at the highest dose activity, negative = inhibition, most hits filed as inhibitors; 310,000 compounds, 3.5% hits; Drosophila S2 Gal4-VP16 UAS-luciferase, luminescence, 20 h;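 further: Gal4-VP16 expression switched on by copper sulfate through the metallothionein promoter; nearly all actives have a fitted effect of over 50% in size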
ALOX12 inh: Primary qHTS assay for inhibitors of human arachidonate 12S-lipoxygenase (ALOX12): Round 2 | Polyunsaturated fatty acid lipoxygenase ALOX12 (Homo sapiens), P18054 | purified 12hLO, xylenol orange hydroperoxide absorbance | Potency, µM (titrated, usually from 108 µM), for the others: top-dose activity change, negative = inhibition, usual class: inhibitors | 580,000 compounds, 1.1% hits | AID 1671190, 2021
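Purified human 12hLO (150 nM final) in 25 mM Hepes, 0.01% Triton X-100, pH 7.0 was preincubated 15 min at room temperature with compound. Then 40 uM arachidonic acid was added, 30 min. Hydroperoxide was read by Fe-XO absorbance ratio 573/405 nm.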
TDP1 cell CPT: qHTS for Inhibitors of human tyrosyl-DNA phosphodiesterase 1 (TDP1): qHTS in cells in presence of CPT; chicken DT40 Tdp1-/-;hTDP1 cells + 20 nM CPT, ATP luminescence, 48 h; Potency, µM (top dose mostly 46.2 µM), for inactives: at the top dose activity change, negative = growth inhibition, usual class: inhibitors; AID 686979, 2013; 420,000 compounds, 12% hits; further: nearly all actives have a fitted effect of over 55% in size
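Chicken DT40 Tdp1-/- cells stably complemented with human TDP1 were seeded at 400 cells/well in medium containing 20 nM camptothecin, exposed to pin-transferred compounds, and grown at 37 °C for at least 48 hr. Viability was read as ATP luminescence.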
RORg inh: qHTS for inhibitors of ROR gamma transcriptional activity | Nuclear receptor ROR-gamma (Mus musculus), P51450 | Drosophila S2 Gal4-RORgamma UAS-luciferase reporter, 20 h | Potency, µM (top dose mostly 53.6 µM), inactives show at the top dose activity change, negative = inhibition, most hits filed as inhibitors | 310,000 compounds, 5.4% hits; further: nearly all actives have a fitted effect of over 60% in size
Target sequence (P51450 whole entry, looked up, the tested form may be a part): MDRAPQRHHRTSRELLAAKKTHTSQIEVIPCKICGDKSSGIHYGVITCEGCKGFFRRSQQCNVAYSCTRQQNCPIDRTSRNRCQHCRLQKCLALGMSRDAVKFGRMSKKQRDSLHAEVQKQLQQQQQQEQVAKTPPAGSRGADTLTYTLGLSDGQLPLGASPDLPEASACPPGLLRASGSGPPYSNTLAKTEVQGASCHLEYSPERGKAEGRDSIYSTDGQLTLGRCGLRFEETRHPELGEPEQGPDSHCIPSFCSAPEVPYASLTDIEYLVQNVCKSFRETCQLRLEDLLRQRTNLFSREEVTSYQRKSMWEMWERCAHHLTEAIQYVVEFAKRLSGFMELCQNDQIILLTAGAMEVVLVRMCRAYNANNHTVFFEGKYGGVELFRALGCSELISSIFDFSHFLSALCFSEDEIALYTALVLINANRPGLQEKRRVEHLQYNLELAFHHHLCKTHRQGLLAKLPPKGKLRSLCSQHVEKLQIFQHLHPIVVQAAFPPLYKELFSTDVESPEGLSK
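Stable Schneider cell line, Gal4 DNA-binding domain fused to ROR gamma, UAS-luciferase. Cmpd 1 hr RT → CuSO4 700 uM final → 20 hr RT → luciferase reagent 10 min → luminescence.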
DT40 TDP1 no CPT: qHTS for Inhibitors of human tyrosyl-DNA phosphodiesterase 1 (TDP1): qHTS in cells in absence of CPT. DT40 Tdp1-/- hTDP1 cells, no CPT, ATP luminescence, 48 h. Potency, µM (series often up to 46.2 µM), for inactives: at the highest dose activity change, negative = growth inhibition, hits mostly inhibitors. 420,000 compounds, 15% hits; further: nearly all actives have a fitted effect of over 55% in size
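Cells were dispensed at 400 per well, compounds added by pin tool, plates incubated ≥48 hr at 37 °C, then CellTiter-Glo added for 30 min at room temperature before luminescence reading. Line: DT40 Tdp1-/- complemented with hTDP1; camptothecin omitted.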
ELG1 repair inh: qHTS screen for small molecules that inhibit ELG1-dependent DNA repair in human embryonic kidney (HEK293T) cells expressing luciferase-tagged ELG1. 330,000 compounds, 2.3% hits. Potency, µM (highest dose often 46.1 µM), without a hit: at the top dose activity change, negative = inhibition, actives largely listed as inhibitors. HEK293T ELG1-luciferase reporter, luminescence, 16 h; DNA damage induced by 5-fluorouridine; further: nearly all actives have a fitted effect of over 55% in size
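DMSO vehicle served as the neutral condition. Each well held 2,000 cells given 5-fluorouridine plus compound; after 16 hr at 37 °C/5% CO2, ONE-Glo was added and luciferase measured 30 min later.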
Active calls of the source: *; ? = inconclusive; · = not tested or not shown; [ ] = another dose, or the depositor's remark. Shown are actives, neighbours in structure and some others; about 15% of the full set was active somewhere. The call rests on the fitted dose curve; in most records, active means well fitted curve in the direction sought with a large enough effect; inconclusive means small, poorly fitted or top-dose-only effect, or another doubt; inactive means no such curve, though single readings can be large; an effect the other way counts as inactive or inconclusive. On the % scale 0 is the no-effect control and ±100 the full control effect; potency means the concentration at half of the fitted maximal effect.

SMILES | VP16 counter | ALOX12 inh | TDP1 cell CPT | RORg inh | DT40 TDP1 no CPT | ELG1 repair inh
CCC(=O)C1=C(O)C(c2cccc(Oc3ccccc3)c2)CCC1=O (configuration not stated) | -20.8% | -10.0% | 20.6µM* | ? | 9.2µM* | ?
CN1C[C@H]2CN(Cc3c[nH]c4ccccc34)CCN2C1=O | · | -40.6%[176 µM] | · | · | · | ·
O=C(NC1CC1)c1cccc(NC(=O)c2cn(-c3ccccc3)nc2-c2cccnc2)c1 | · | -8.1% | · | · | · | ·
CCn1c(=O)c2cc(C(=O)NCCN(C)C)sc2c2ccccc21 | -1.6% | 5.7% | ? | 0.1% | ? | ?
CCCN1C=NS(=O)(=O)c2cc(C(=O)NC(C)c3ccccc3)ccc21 (configuration not stated) | · | -3.1% | · | · | · | ·
COc1ccc(C2/C=C\CN(C(=O)Nc3ccc(C(F)(F)F)cc3)CC(=O)N2Cc2ccc(F)cc2)cc1 (configuration not stated) | -0.2% | · | 14.6µM* | ? | 13µM* | -29.4%
NC(=O)c1cccc(-c2ccnc3c2CC(C(=O)NCc2cccc(Cl)c2)O3)c1 (configuration not stated) | · | -5.5% | 16.4µM* | · | 14.6µM* | ·
CCCc1nc(C(=O)N[C@H]2COC[C@H]2Cc2cc(C)no2)cs1 | · | 20.3% | · | · | · | ·
CCOCCCNC(=O)C(c1ccc(C)cc1)N(Cc1ccc2c(c1)OCO2)C(=O)c1ccccc1O (configuration not stated) | · | 4.4% | 23.1µM* | · | 16.4µM* | ·
CNCC[C@@H](Oc1ccccc1C)c1ccccc1 | 5.0% | ? | ? | -11.5% | 23.7µM* | ·
CCCCn1c(SCc2ccc(Cl)cc2)nc2c1c(=O)[nH]c(=O)n2C | ? | ? | 13µM* | 13.2% | 13µM* | ?
O=C(CSc1nnc(C2CCCCC2)n1Cc1ccccc1)NCc1ccco1 | 6.5% | 0.0% | 16.4µM* | 32.5% | 16.4µM* | -16.7%
CNC(=O)CN(C)Cc1coc(-c2ccc(C)cc2)n1 | · | 16.4% | · | · | · | ·
COc1ccc(/C=N\Nc2ccccn2)c(OC)c1 | ? | 15.8% | 2.3% | ? | 14.3% | ?
Cc1nc2ccccn2c1C(=O)N/N=C/c1ccc(F)cc1 | 0.8% | 0.0% | 0.1% | 36.2% | -3.0% | 3.6%
c1ccc(-c2nc(CSc3nnnn3C3CCCC3)co2)cc1 | · | -15.6% | · | · | · | ·
O=C(CCN1C(=O)/C(=C\c2ccccc2Cl)SC1=S)Nc1cccnc1 | ? | -1.8% | -14.8% | 10.7% | ? | -6.4%
CCCCNc1sc(S(=O)(=O)CCC)nc1S(=O)(=O)c1ccc(C)cc1 | · | -23.9% | ? | · | 20.6µM* | ·
Nc1nonc1-n1nnc(C(=O)N/N=C/c2ccco2)c1-c1ccccc1 | ? | -3.4% | 2.5% | ? | -7.4% | -8.1%
N#Cc1cc2cc3c(cc2nc1SCC(=O)N1CCCC1)OCCO3 | 9.6% | · | -21.9% | -3.7% | -10.8% | ?
CN(C(=O)COC(=O)/C=C/c1cccc([N+](=O)[O-])c1)C1CCS(=O)(=O)C1 (configuration not stated) | 3.9% | -22.3% | -11.9% | -11.5% | 0.3% | 13µM*
CC(=O)n1cc([C@H]2C=C(C(=O)N3CCN(Cc4ccccc4)CC3)O[C@@H](OCc3ccc(CO)cc3)C2)c2ccccc21 | -13.3% | -0.2% | 7.31µM* | 22.1% | 7.31µM* | ?
COc1ccc(-c2oc3ccc(C)cc3c(=O)c2O)cc1OC | ? | · | 11.9µM* | 5.01µM* | ? | ·
Cc1ccc(NC(=O)C(C#N)=C2CCCC2)cc1 | · | -29.1% | · | · | · | ·
Nc1cccc2nsnc12 | -7.1% | 365.9% | 0.7% | -0.4% | ? | -2.7%
SMILES | VP16 counter | ALOX12 inh | TDP1 cell CPT | RORg inh | DT40 TDP1 no CPT | ELG1 repair inh
O=C(Nc1ccc(N2CCN(c3ncccc3C(F)(F)F)CC2)nc1)c1cccs1 | -21.0% | -5.4% | 18.4µM* | ? | 20.6µM* | 20.6µM*
CCCCCCCCCN(CCCCCCCCC)c1ccc(/C=C/c2ccnc3ccccc23)cc1 | · | · | 1.0% | · | 5.2% | ·
COc1ccc2sc(-c3ccc(SC)cc3)c(C#CCO)c2c1 | · | ? | 18.4µM* | · | ? | ?
Cc1ccn2c(C(=O)N/N=C/c3ccc(Cl)cc3)c(C)nc2c1 | 4.1% | -4.2% | -8.1% | -21.4% | 11.6% | 27.4%
Cc1ccc([C@@H]2C[C@H]3CN(Cc4cccc(Cl)c4)C(=O)[C@]34CCCN24)o1 | 27.0% | 5.8% | -8.4% | 2.0% | -10.3% | -9.7%
CCN1CCCc2cc(CN(CCN3CCOCC3)C(=O)Nc3ccc(C)c(C)c3)ccc21 | 0.8% | -9.6% | ? | 18.1% | 25.9µM* | ?
O=C(Nc1ccc(Cl)c(Cl)c1)Nc1ccc(N2CCCC2)c(S(=O)(=O)Nc2ccccc2Cl)c1 | ? | -6.3% | 3.26µM* | -82.9% | 4.11µM* | ?
CN(C)c1ccc(/C=C/c2ccnc3ccc([N+](=O)[O-])cc23)cc1 | · | · | 11.2µM* | · | ? | ·
Cc1ccc(S(=O)(=O)N2CCOCC2)cc1C(=O)Nc1ccncc1 | · | 26.2% | -1.2% | · | -10.1% | -1.9%
COc1cccc(-c2cnc3c(NC(C)=O)cc(-c4ccc(C(=O)N5CCOCC5)cc4)cn23)c1 | · | 1.5% | 20.6µM* | · | 18.4µM* | ·
CC1CC(C)CN(C(=O)c2ccc(Oc3ccccc3)cc2)C1 (configuration not stated) | · | -26.9% | · | · | · | ·
Cc1ccc(-n2c(SCc3nc(-c4ccc(Cl)cc4)no3)nnc2-c2ccncc2)cc1 | · | -14.3% | 14.6µM* | · | 16.4µM* | ·
O=C1c2ccccc2NC(c2ccccc2O)N1Cc1ccco1 (configuration not stated) | · | · | ? | · | 15.8µM* | ·
O=[N+]([O-])c1ncccc1OCc1ccc(-c2ccccc2)cc1 | -16.4% | -29.5% | ? | ? | 16.4µM* | 19.6%
CN(CC(=O)Nc1cccc(F)c1)C(=O)c1nn(Cc2ccccc2)c(=O)c2ccccc12 | · | 27.2% | · | · | · | ·
CCCn1nc(C(=O)Nc2ccc(OCCN(CC)CC)cc2)c2ccccc2c1=O | · | 56.2% | · | · | · | ·
